Screening results deposited in PubChem by National Center for Advancing Translational Sciences (NCATS).
Most compounds without a hit are left out; they make up all but 5.7% or so of the library.
KB-V1 MDR tox = qHTS assay for MDR1-selective chemotherapeutics: Primary screen using the drug-selected MDR subline cells KB-V1 | KB-V1 MDR cells viability, CellTiter-Glo, 72 h | Potency, µM (highest dose often 46.1 µM), hits mostly cytotoxic | 400,000 tested, 3.4% active | AID 1347076, 2019; also: potency is read from the fitted curve at half-maximal effect; nearly all actives have a fitted effect of over 60% in size
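In this primary screen, KB-V1 cells overexpressing P-gp are incubated with library compounds (lowest to highest concentration) for 72 h at 37 degrees C before a luminescent ATP viability read.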
PI4K2A inh = qHTS for small molecular inhibitors of PI4K2A | Phosphatidylinositol 4-kinase type 2-alpha (Homo sapiens), Q9BTU6 | purified PI4K2A, ADP-Glo luminescence, 1 h; hits give low values | activity change, negative = inhibition, % at 76.9 µM | 420,000 tested, 0.13% active | AID 1346378, 2018; in the data active = activity change below about -50%; inconclusive = mostly about -30% to -49%;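 also: -100% = wells without enzyme as full effect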
Target sequence (Q9BTU6 whole entry, looked up): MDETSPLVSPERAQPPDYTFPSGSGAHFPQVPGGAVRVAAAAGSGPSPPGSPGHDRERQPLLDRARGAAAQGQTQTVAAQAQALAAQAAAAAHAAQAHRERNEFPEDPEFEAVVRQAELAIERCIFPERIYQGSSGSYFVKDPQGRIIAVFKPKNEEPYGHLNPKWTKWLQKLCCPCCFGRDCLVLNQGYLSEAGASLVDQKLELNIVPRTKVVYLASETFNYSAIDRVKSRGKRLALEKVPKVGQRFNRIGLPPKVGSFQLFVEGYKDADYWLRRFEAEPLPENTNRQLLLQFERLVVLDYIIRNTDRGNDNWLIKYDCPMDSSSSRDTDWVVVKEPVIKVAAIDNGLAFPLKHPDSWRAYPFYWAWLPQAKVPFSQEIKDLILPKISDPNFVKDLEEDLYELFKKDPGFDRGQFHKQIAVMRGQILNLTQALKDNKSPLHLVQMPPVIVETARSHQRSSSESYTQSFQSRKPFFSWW
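PI4K2A activity was measured by ADP-Glo luminescence: enzyme (4 ug/mL stock) and phosphatidylinositol (1.2 mM stock) in Tris pH 7.5/MgCl2/EGTA/Triton X-100 buffer were reacted with ATP (300 microM stock) for one hour at ambient temperature.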
Giardia killer = Small Molecules that selectively kill Giardia lamblia: qHTS; Giardia lamblia trophozoite viability; activity change, % at 7.66 µM, hits read low; 340,000 tested, 0.15% active; AID 540267, 2011; in the data active = activity change below about -80%; inconclusive = between about -30% and that limit;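 also: parasites exposed to compound for two days anaerobically before the ATP read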
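Media and compound were dispensed first, then trophozoites at 100 cells/well; plates sat 48 hrs at 37 deg C without oxygen before ATP luminescence reagent was added and read after 15-30 min at room temperature.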
Nrf2 block = Nrf2 qHTS screen for inhibitors. A549 ARE-Fluc reporter, luciferase luminescence, 18-24 h. Potency, µM (highest dose often 46 µM), for inactives: at the top dose activity change, negative = inhibition, actives largely listed as inhibitors. 360,000 tested, 2.1% active; also: potency is read from the fitted curve at half-maximal effect; nearly all actives have a fitted effect of over 60% in size
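Concentration-response testing used A549 ARE_Fluc cells at 5000 cells/well. Following an 18-24 h compound incubation, viability was read by fluorescence (Ex 405/Em 525) and luciferase output by luminescence.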
A549 tox = Nrf2 qHTS screen for inhibitors: counterscreen for cytotoxicity; AID 504648, 2011; 390,000 tested, 0.16% active; A549 ARE-Fluc cells, CellTiter-Fluor viability, 18-24 h; Potency, µM (top dose mostly 46 µM), inactives show at the highest dose activity change, negative = cytotoxicity, actives largely listed as inhibitors; also: potency is read from the fitted curve at half-maximal effect
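A549 ARE-Fluc cells in 5% FBS OPTI-MEM, 5000 cells/well, rested 2 h then exposed to compounds in concentration-response for 18-24 h at 37 °C. Viability by CellTiter-Fluor fluorescence (Ex 405/Em 525) after 30 min; luciferase luminescence (BugLite, 15 min, RT) read afterwards.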
KB-3-1 tox = qHTS assay for MDR1-selective chemotherapeutics: Primary screen using the parental adenocarcinoma cell KB-3-1 | 400,000 tested, 1.4% active | Potency, µM (series often up to 46.1 µM), usual class: cytotoxic | AID 1347075, 2019 | KB-3-1 viability, CellTiter-Glo ATP luminescence, 72 h; also: potency is read from the fitted curve at half-maximal effect; nearly all actives have a fitted effect of over 60% in size
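Cytotoxicity in the drug-sensitive parental line KB-3-1 was scored as loss of CellTiter-Glo luminescence following 72 h incubation with compound. Values come from curve fitting of normalized concentration-response data.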
* = called active by the depositor; i = inactive; ? = inconclusive; nt = no result given. Unless noted, calls follow the shape of the dose curve; as a rule, active = well fitted curve in the direction sought with a large enough effect; inconclusive = small, poorly fitted or top-dose-only effect, or another doubt; inactive = no such curve, though single readings can be large; an effect the other way counts as inactive or inconclusive. Unless noted, % is scaled to controls: 0 for no effect and ±100 for the full control effect.

SMILES	KB-V1 MDR tox	PI4K2A inh	Giardia killer	Nrf2 block	A549 tox	KB-3-1 tox
Cc1ccc(/C=C/C(O)=C2/C(=O)N(C)C3(C)CC2c2ccccc2O3)cc1 (configuration not stated)	i	9.4	-1.9	?	-8.1%	14.6µM*
Brc1cccc(-c2nnn3c2nc(NCc2ccc4c(c2)OCO4)c2ccccc23)c1	i	2.3	nt	9.6%	3.7%	i
Clc1ccc(Cn2ncc3c(NCCN4CCOCC4)ncnc32)cc1	20.6µM*	1.1	18.7	nt	15.8%	i
COc1ccc(CCCc2nnc(SCC(=O)NN)o2)cc1	i	-0.6	-5.9	0.4%	-1.0%	i
Cc1ccc(S(=O)(=O)N2CCN(S(=O)(=O)c3ccc4c(c3)OCCCO4)CC2)cc1	i	nt	7.5	-8.1%	-6.7%	?
COc1cc(C2=NOC(C(=O)NCc3cccnc3)C2)cc(OC)c1OC (configuration not stated)	i	-6.2	1.6	-28.8%	2.0%	?
O=C(Nc1ccc(S(=O)(=O)C(F)F)cc1)c1ccc2c(=O)n3c(nc2c1)CCC3	i	1.9	9.6	14.6µM*	-10.4%	i
Cc1ccc(C(=O)NCC(=O)OCC(=O)c2cccc3ccccc23)cc1	i	nt	8.0	3.4%	14.9%	i
COc1ccccc1NC(=O)C1CCCN(c2nc(C)cc(C)n2)C1 (configuration not stated)	?	4.5	-2.1	-11.3%	-2.3%	i
COc1ccc(/C=C/C(=O)c2nc3ccccc3n2CC(=O)c2ccc(OC)cc2)cc1	23.1µM*	2.9	-3.3	1.3%	1.6%	i
Cc1sc2cc3c(c(C(=O)c4ccccc4)[n+]2c1C)-c1cccc2cccc-3c12	i	4.9	14.9	?	?	7.31µM*
O=C(NCC(c1cccs1)S(=O)(=O)c1cccs1)c1ccc(Cl)cc1 (configuration not stated)	i	1.8	nt	nt	-2.9%	i
Cc1ccc(C)c(NS(=O)(=O)c2ccc3c(c2)Cc2cc(S(=O)(=O)Nc4cc(C)ccc4C)ccc2-3)c1	i	-2.1	-2.0	13µM*	-29.6%	?
COCC(C)N1C(=O)Cc2c1nc(N)c1c(N)nc(N3CCN(c4ccccc4F)CC3)c(C#N)c21 (configuration not stated)	?	?	23.2	11.6µM*	-11.0%	?
COc1cccc(N/C(SCc2ccccc2F)=C(/C#N)C(=O)NCc2cccs2)c1	16.4µM*	18.6	-8.2	9.8%	1.0%	i
c1cc2c3c(c1)CCCN3CCC2	i	nt	nt	nt	nt	i
CCN(CC)Cc1cc(Nc2c3ccccc3nc3c4ccccc4n(C)c23)cc(CN(CC)CC)c1O	i	1.5	1.3	?	16.4µM*	?
O=C(COc1ccc(Cl)cc1)NCC(c1ccco1)S(=O)(=O)c1ccc(Cl)cc1 (configuration not stated)	i	0.6	nt	nt	4.5%	i
COc1ccc(C2CC(=O)N(Cc3ccc(F)cc3)c3ccccc3S2)cc1 (configuration not stated)	14.6µM*	3.6	nt	?	-3.8%	?
CCCCN(CC)C(=O)CSc1nc2n[nH]c(C)c2c(=N)n1-c1ccc(CC)cc1	nt	-3.1	nt	nt	-19.1%	nt
CC(Oc1ccccc1)C(=O)Nc1nc(-c2ccccn2)cs1 (configuration not stated)	i	-4.9	10.4	?	?	?
O=C(Cc1ccccc1)NC(c1ccco1)c1cc(Cl)c2cccnc2c1O (configuration not stated)	i	nt	nt	nt	nt	i
O=C(CNS(=O)(=O)c1ccc(Br)s1)N1CCN(c2ncccn2)CC1	20.6µM*	3.7	-2.3	-13.4%	-3.8%	i
CC(C)(C)OC(=O)[C@H](Cc1ccccc1)NC(=O)c1nc[nH]c1C(=O)N[C@@H](Cc1ccccc1)C(=O)OC(C)(C)C	?	-0.2	-12.6	?	?	16.4µM*
O=C1C2C(CC3c4ccccc4CCN32)CN1c1ccccc1 (configuration not stated)	nt	4.1	nt	nt	nt	nt
SMILES	KB-V1 MDR tox	PI4K2A inh	Giardia killer	Nrf2 block	A549 tox	KB-3-1 tox
O=C(c1ccc(F)cc1Cl)N1CCCC(c2nc(-c3cccs3)no2)C1 (configuration not stated)	nt	-5.1	nt	nt	nt	nt
CC1=NN(c2ccccc2)C(=O)C1=Cc1ccccc1	?	-56.6*	nt	nt	nt	i
NC1(C(=O)O)CSSC1	6.51µM*	-12.2	-12.4	?	?	?
COc1ccc(Cn2c(C(=O)O)c(CNCc3ccc(C)o3)c3ccc(OC)cc32)cc1	i	-1.3	nt	-22.0%	?	8.2µM*
O=C(CCc1ccccc1)N[C@H]1[C@H](OC(=O)c2ccco2)CCC[C@]12C(=O)N(Cc1ccccc1)c1ccccc12	nt	-4.9	nt	nt	nt	nt
COC(=O)[C@H]1C[C@@]2(n3ccc4ccccc43)c3ccccc3N(S(=O)(=O)c3ccccc3)[C@H]2N1	nt	1.6	nt	nt	nt	nt
Cn1nc(SCc2ccccc2)c(=O)n(C(c2ccccc2)c2ccccc2)c1=O	20.6µM*	6.2	13.2	4.2%	7.5%	?
O=C(O)CNc1cccc(-c2nn3c(=O)cc(N4CCNCC4)nc3s2)c1	nt	nt	nt	4.9%	-1.6%	nt
COc1ccc(-c2cc(C(=O)N3CCN(C(c4ccccc4)c4ccccc4)CC3)no2)cc1	20.6µM*	-1.9	6.0	nt	11.9%	?
CCN(CC)C(=O)CC[C@@H]1CC[C@]2(CCCN(Cc3cccc4ccccc34)C2)O1	nt	0.6	nt	nt	nt	nt
O=C1CC(C(=O)Nc2ccc(Cl)cc2[N+](=O)[O-])C2(CCCCC2)O1 (configuration not stated)	14.6µM*	4.1	-17.0	5.2%	3.1%	i
CCN(CC)/[N+]([O-])=N/Oc1cc(O/N=[N+](\[O-])N(C)C)c([N+](=O)[O-])cc1[N+](=O)[O-]	nt	nt	-6.0	19.0%	-25.4%	nt
CCOC(=O)c1cccc(NC(=O)Nc2c(C)n(C)n(-c3ccccc3)c2=O)c1	i	-0.2	nt	2.3%	1.0%	i
CSCCC(NS(=O)(=O)c1ccc(C)cc1)C(=O)N1CCCCCCC1 (configuration not stated)	16.4µM*	4.4	-16.2	8.0%	-7.8%	i
CCc1ccc(C(=O)c2cn(Cc3ccccc3)c3cc(OC)c(OC)cc3c2=O)cc1	i	4.5	nt	?	20.6µM*	i
Cc1ccc2c(c1)cc1c(=O)n(CC(=O)NC3CCCCC3)nc(C)n12	nt	0.3	nt	7.6%	0.2%	nt
COc1ccc2c(c1)c1ncn(CCN3CCCCC3)c(=O)c1n2C	i	-3.3	9.3	17.8%	-5.0%	i
COc1ncccc1C(=O)N1CCCC(N2CCN(c3ccc(F)cc3)CC2)C1 (configuration not stated)	?	1.5	11.3	-21.7%	0.4%	i
